Molecules are shown by their SMILES. The source made the active and inactive calls. The calls were made as follows: active = hit-call score of the fitted dose curve at least 0.9, where 1 is the maximum; inactive = score below 0.9.

Read-out in the assay: Early growth response protein 1 (EGR1) transcription factor, EGR1 (gene 1958)
Kind of assay: LTEA_HepaRG_EGR1: Life Technologies and Expression Analysis (LTEA) Assay for Early growth response protein 1 (EGR1) transcription factor using HepaRG (AID 2283490). The conditions noted are these: mRNA level, 48 h; actives raise or lower the signal. The protocol: LTEA_HepaRG is a cell based, multiplexed-readout assay that uses HepaRG, a human liver cell line, with measurements taken at 48 hours after chemical dosing on a 96-well plate.LTEA_HepaRG_EGR1 is one of 102 assay component(s) measured in the LTEA HepaRG cell culture assay. It is a marker of Cell proliferation, survival, death.Data from the assay component LTEA_HepaRG_EGR1 was analyzed into 1 endpoint. This assay endpoint, LTEA_HepaRG_EGR1, was analyzed with bidirectional fitting relative to DMSO as the negative control and baseline of activity. Using a type of inducible reporter, measures of mRNA induction for gain or loss-of-signal activity can be used to understand regulation of transcription factor activity. To generalize the intended target to other relatable targets, this assay endpoint is annotated to the dna binding intended target family, where the subfamily is zinc finger.
A total of 1060 chemcials from the ToxCast library were tested in eight-point concentration-response experiments. Cell culture and cytotoxicity assays were conducted at Thermo Fisher Scientific's Custom Services facility (Madison, WI). A single lot of human HepaRG cells (Thermo Fisher Scientific, Frederick, MD) was used for the cell culture experiments. 96-well format collagen type I coated plates of human HepaRG cells were prepared using established methods. Briefly, cryopreserved HepaRG cells were thawed, plated at a density of approximately 100,000 cells/well in HepaRG Thaw, Plate, and General Purpose media (HPRG770, Thermo Fisher Scientific), and incubated for 48 hours. 0.5% DMSO was selected as vehicle control to balance the requisite need of DMSO in HepaRG cultures to maintain differentiation (for example, baseline metabolism, proportions of hepatocytes vs. cholangiocytes), while enabling further hepatic receptor pathway activation (for example, PXR and CAR) in response to chemical exposure. 48 hours after plating, the culture medium was replaced with HepaRG Serum-Free Incudtion Media. Cells were exposed to each test chemical in duplicate and maintained in CO2 incubators for another 48 hours. Chemical plates were thawed to room temperature and 200x concentrations of treatment groups were prepared. 8-point conentration-reponse curves were made with the highest exposure at 100 uM, followed by half-log dilutions, all in 0.5% DMSO. Each test plate contained variouse controls, induction positive controls (1mM phenobarbital), cytotoxicity positive controls ([…] aflatoxin B1), vehicle controls (0.5% DMSO), and total lysis controls (0.5% DMSO). Cell morphology images were taken using an Essen IncuCyte FLR automated microscope, with six 96-well plates imaged in about 24 minutes. Images were captured and exported and JPEG files. Spent culture media was transfered to black-well plates for the LDH assay, and remaining media was sorted at -80 C for later use. Cells were treated with RLT buffer and frozen until shipped for gene expression analysis. Total RNA was isolated from the cell suspension in 75 uL of Buffer RLT (Qiagen, Germantown, MD 20874) by Quintiles/Expression Analysis (Durham, NC) using a custom isolation procedure. Total RNA from each plate well was transferred to a preamplification plate. Fluidigm's 96.96 Dynamic ArrayTM (Fluidigm, Amsterdam, the Netherlands) technology was used for gene expression analyses by quantitative reverse transcription polymerase chain reaction (qRT-PCR, performed by Quintiles/Expression Analysis, Durham, NC)89. Standard TaqManTM Assays (Applied Biosystems/ThermoFisher Scientific, Foster City, CA) were used to assess the expression of 93 genes selected based on their selectivity and sensitivity to important hepatic receptors known to be modulated by environmental chemicals; importance in human hepatocyte functionality; and hepatotoxicity. […]
As for `Cc1ccc(O)cc1`, the outcome was inactive.

The AC50 is the concentration at which the activity in the assay is half-maximal. For the compound `O=C(CCCCCCCCc1cccnc1)N1CCC(C=C(c2ccccc2)c2ccccc2)CC1`, the AC50 was 12.2 µM (active).

As for `Nc1ccc(Nc2ccccc2)cc1`, the result was inactive.

`CNCc1ccc(NC(=O)c2c[nH]c3c2C(=O)CCC3)cc1`: the compound was called inactive.

Regarding `CCn1nc(Cc2ccccc2)cc1C1CCN(C[C@H]2C[C@H](N(C)[C@@H](C(=O)O)C(C)C)C[C@@H]2c2cccc(F)c2)CC1`, the result was inactive.

`CNS(=O)(=O)c1cc(C(=O)N2CCC(CCN3C4CCC3CC(n3c(C)nc5ccccc53)C4)(c3cccc(F)c3)CC2)c(Cl)cc1F` (stereo not given): the result was inactive.

With `CC(=O)OC[C@H]1O[C@@](COC(C)=O)(O[C@H]2O[C@H](COC(C)=O)[C@@H](OC(C)=O)[C@H](OC(C)=O)[C@H]2OC(C)=O)[C@@H](OC(C)=O)[C@@H]1OC(C)=O`, the outcome was inactive.

As to `Cn1cnc([N+](=O)[O-])c1Sc1ncnc2nc[nH]c12`, the AC50 was 13 µM (active).

For the compound `CC(C)=CCC/C(C)=C/CO`, the outcome was inactive.

As for `CCOC(=O)CC(CC(=O)OCC)(OC(C)=O)C(=O)OCC`, the outcome was inactive.

In the case of `CCCCC(CC)COC(=O)CCCCCCCCC(=O)OCC(CC)CCCC` (stereo not given), the compound was called inactive.

Regarding `Cc1ccc(C)c(O)c1`, the result was inactive.

For the compound `CC(C)(O)c1coc(S(=O)(=O)NC(=O)Nc2c3c(cc4c2CCC4)CCC3)c1`, the result was inactive.

As to `CC[C@H](C)C(=O)O[C@H]1C[C@@H](C)C=C2C=C[C@H](C)[C@H](CC[C@@H]3C[C@@H](O)CC(=O)O3)[C@H]21`, the outcome was inactive.

For the compound `CCC(C)(C)C(=O)O[C@H]1C[C@@H](C)C=C2C=C[C@H](C)[C@H](CC[C@@H]3C[C@@H](O)CC(=O)O3)[C@H]21`, the outcome was inactive.

Consider `O=C(O)c1cccc(Oc2ccccc2)c1`, for which the compound was classed as inactive.

Regarding `CC(C)CC(C)(O)C#CC(C)(O)CC(C)C` (stereo not given), the outcome was inactive.

Take `CCOCCOCCOCCO`: the compound was called inactive.

As for `CN(C)c1ccc(Cc2ccc(N(C)C)cc2)cc1`, the compound was classed as inactive.

Regarding `CC1(C)C(=O)N(Br)C(=O)N1Br`, the result was inactive.

With `O=C1OC(=O)C2C3C=CC(C3)C12` (stereo not given), the call was inactive.

Consider `CC(C)CCCCCCCOC(=O)CCCCC(=O)OCCCCCCCC(C)C`, for which the call was inactive.

`CCN(C(=O)c1cc(C)cc(OC[C@H](C)Nc2ccncc2)c1)C(C)C`: the call was inactive.

With `CC1=CC(=O)CC(C)(C)C1`, the result was inactive.

With `CN(C)c1ccc(N=NS(=O)(=O)O)cc1`, the result was inactive.

Turning to `Oc1ccc2c(c1)-c1ccccc1C2`, the compound was classed as inactive.

As for `CCCCCCc1ccc(O)cc1O`, the result was inactive.

Consider `O=C(NS(=O)(=O)/C=C/c1ccccc1)c1ccc(F)cc1Cl`, for which the call was inactive.

In the case of `CC(C)=CCCC(C)=CC=O`, the result was inactive.

Regarding `COc1cccc(-c2ccc(/C=C\CN3CCCCCC3)cc2Cl)c1`, the half-maximal activity concentration (AC50) is 72.7 µM (active).

Take `COC(=O)CC(=O)OC`: the compound was called inactive.

`CC[C@H]1OC(=O)[C@H](C)[C@@H](O[C@H]2C[C@@](C)(OC)[C@@H](O)[C@H](C)O2)[C@H](C)[C@@H](O[C@@H]2O[C@H](C)C[C@H](N(C)C)[C@H]2O)[C@](C)(O)C[C@@H](C)C(=O)[C@H](C)[C@@H](O)[C@]1(C)O`: the compound was classed as inactive.

In the case of `CCCCCCCCCCCCCCCO`, the outcome was inactive.

On to `Cc1ccc(N)cc1O`, for which the compound was classed as inactive.

Consider `O=c1[nH]c2ccc(S(=O)CCN3CCC(Cc4ccc(F)cc4)CC3)cc2o1` (stereo not given), for which the AC50 is 50 µM (active).

In the case of `COc1ccc(/C=C/S(=O)(=O)NC(=O)c2ccc(C)cc2Cl)cc1`, the compound was classed as inactive.

`Fc1ccccc1[C@@H](F)COC1CCC(Nc2ncnc3[nH]ncc23)CC1` (stereo not given in full): the concentration at half-maximal activity (AC50) is 14.3 µM (active).

On to `Cc1c(-c2cccnc2)c2ccccc2n1CCCCC(=O)O`, for which the call was inactive.

For the compound `CCOC(=O)COc1ccc2c(c1)CC(NCC(O)c1cccc(Cl)c1)CC2` (stereo not given), the compound was classed as inactive.

Turning to `O=C1CCCCCN1`, the result was inactive.

These data come from PubChem BioAssay (EPA / NIEHS).
